Results on 13 compounds are retold here after PubChem BioAssay (Tox21).

Records with an inconclusive call do not appear. Activity calls are given as the source filed them. Unless noted, the call rests on the fitted dose curve; in most records, active means well fitted curve in the direction sought with a large enough effect in the repeat runs; inconclusive means weak or mixed curves; inactive means no such curve, though single readings can be large; an effect the other way counts as inactive or inconclusive.

Assay [1] is described as follows: qHTS assay to identify small molecule agonists of the peroxisome proliferator-activated receptor delta (PPARd) signaling pathway - cell viability counter screen (AID 743211). Further: nearly all actives have a fitted effect of over 55% in size. The procedure, abridged:
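Viability of GeneBLAzer PPARd UAS-bla HEK293H cells was assessed after 17 h compound incubation at 37C, using CellTiter-Glo reagent added after the reporter read and luminescence recorded 30 min later.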
In general terms: In qHTS, concentration-response curves come from the screen itself.

The target of assay [2] is Peroxisome proliferator-activated receptor delta (Homo sapiens) (UniProt Q03181). The assay can be described thus: qHTS assay to identify small molecule agonists of the peroxisome proliferator-activated receptor delta (PPARd) signaling pathway (AID 743212; calls by dose curve;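 further: HEK293H cells with PPARd UAS beta-lactamase reporter GeneBLAzer system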). Summed up: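 Beta-lactamase reporter read by fluorescence (LiveBLAzer B/G FRET, 2 h, room temperature). Test agents, in DMSO, incubated at 37 C with PPARd-bla HEK293H cells.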

The nature of assay [3]: qHTS assay to identify small molecule antagonists of the peroxisome proliferator-activated receptor delta (PPARd) signaling pathway - cell viability counter screen (AID 743213). Further: nearly all actives have a fitted effect of over 50% in size. The procedure, abridged: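 CellTiter-Glo was added to PPARd-bla HEK293H wells following 17 h compound treatment in the presence of 300 nM L165041. Luminescence was recorded after 30 min at room temperature.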

Assay [4] has as its target Peroxisome proliferator-activated receptor delta (Homo sapiens) (UniProt Q03181). The assay can be described thus: qHTS assay to identify small molecule antagonists of the peroxisome proliferator-activated receptor delta (PPARd) signaling pathway (AID 743215; active means well fitted inhibition curve with a large enough effect in the signal ratio in the repeat runs, not every such curve was filed as active; the % refers to the signal ratio;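 further: cells stimulated with agonist L165041 at 300 nM final during compound exposure; series mostly up to about 62 µM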). Summed up:
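Fluorescence from cleaved LiveBLAzer B/G FRET substrate (2 h, room temperature) reports PPARd-driven beta-lactamase in HEK293H UAS-bla cells. Cells had been treated 17 h at 37 C with compound plus 300 nM final L165041.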

Assay [5] in a line: qHTS assay to identify small molecule agonists of the farnesoid-X-receptor (FXR) signaling pathway - cell viability counter screen (AID 743218). Further: nearly all actives have a fitted effect of over 45% in size. The procedure, abridged:
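Readout: CellTiter-Glo luminescence, 30 min RT, multiplexed after the FXR-bla FRET reading. HEK 293T FXR-UAS-bla cells received compound 5 h post-plating and were incubated 16 h at 37 C.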

Assay [6] is described as follows: qHTS assay to identify small molecule antagonists of the farnesoid-X-receptor (FXR) signaling pathway - cell viability counter screen (AID 743221; active means well fitted cell-killing curve with a large enough effect in the repeat runs, not every such curve was filed as active; further: nearly all actives have a fitted effect of over 50% in size). The procedure, abridged: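 Quantitative HTS of the Tox21 10K library run in parallel with the beta-lactamase reporter read. HEK 293T cells carrying a UAS-driven bla reporter got compound and 50 uM CDCA (final) for 16 h; ATP-based luminescence followed.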

Assay [7] has as its target Vitamin D3 receptor (Homo sapiens) (UniProt P11473). The assay can be described thus: qHTS assay to identify small molecule agonists of the vitamin D receptor (VDR) signaling pathway (AID 743222; calls by dose curve). Summed up: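 Following 4 h attachment at 37C, VDR-bla cells (2,000 per well) received DMSO-dissolved compounds or controls. After 16 h incubation, LiveBLAzer B/G FRET substrate was added and fluorescence read 2 h later at room temperature.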

Assay [8] has the same target. As to the kind of experiment: qHTS assay to identify small molecule antagonists of the vitamin D receptor (VDR) signaling pathway (AID 743223; active means well fitted inhibition curve with a large enough effect in the signal ratio in the repeat runs, not every such curve was filed as active; the % refers to the signal ratio). The procedure, abridged:
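Fluorescence from LiveBLAzer B/G FRET substrate, read after 2 h at room temperature, reflects beta-lactamase reporter activity in VDR-bla cells treated 16 h at 37C with compounds and agonist 1alpha,25-dihydroxyvitamin D3 (3 nM final).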

Assay [9] in a line: qHTS assay to identify small molecule agonists of the vitamin D receptor (VDR) signaling pathway - cell viability counter screen (AID 743224). Further: series mostly up to about 63 µM; nearly all actives have a fitted effect of over 50% in size. The procedure, abridged:
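In parallel with the bla FRET readout, cytotoxicity toward VDR-bla cells after 16 h compound exposure was assessed by CellTiter-Glo, with luminescence recorded after a 30 min room-temperature incubation.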

Assay [10] can be described thus: qHTS assay to identify small molecule antagonists of the vitamin D receptor (VDR) signaling pathway - cell viability counter screen (AID 743225). Further: nearly all actives have a fitted effect of over 50% in size. Further: potency means the concentration at half of the fitted maximal effect. Summed up:
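Cells (VDR-UAS-bla HEK 293T) are plated, rested 4 h at 37C, dosed with compound and 3 nM final 1-alpha,25-dihydroxy vitamin D3, and incubated 16 h. Viability is taken from CellTiter-Glo luminescence in the reporter wells.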

Assay [11] can be described thus: qHTS assay to identify small molecule agonists of the NFkB signaling pathway (AID 1159509; active means well fitted curve in the direction sought with a large enough effect in the signal ratio in the repeat runs, not every such curve was filed as active; the % refers to the signal ratio; further: series mostly up to about 61 µM). The procedure, abridged: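 Beta-lactamase reporter assay run in quantitative high-throughput format on an NF-kB-responsive ME-180 line, with 5 hr compound treatment and a FRET-based blue/green fluorescence readout.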
The nature of assay [12]: qHTS assay to identify small molecule agonists of the NFkB signaling pathway - cell viability counter screen (AID 1159515; calls by dose curve; further: series mostly up to about 61 µM; nearly all actives have a fitted effect of over 55% in size). Summed up: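 Plate 2,000 NFkB-bla ME-180 cells/well; incubate overnight. Add compounds, 5 hr at 37 C. Add FRET substrate, 1.5 hr RT. Add CellTiter-Glo, 30 min RT; read luminescence.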
The nature of assay [13]: qHTS assay to identify small molecule agonists of the endoplasmic reticulum stress response signaling pathway - cell viability counter screen (AID 1159517; calls by dose curve). Summed up:
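Cytotoxicity of test compounds toward ESRE-bla HeLa cells was assessed after 5 hr exposure. The luminescent CellTiter-Glo signal was measured 30 min after reagent addition.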

Assay [14] can be described thus: qHTS assay to identify small molecule antagonists of the retinoid-related orphan receptor gamma (ROR-gamma) signaling pathway - cell viability counter screen (AID 1159520). Further: nearly all actives have a fitted effect of over 50% in size. Summed up:
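Tet-on ROR gamma CHO cells (1,000/well) were plated 4 hr, given compounds in DMSO for 2 hr at 37 C, then induced with 1 uM final doxycycline for 16 hr. Viability was read as ATP by CellTiter-Glo luminescence after 30 min.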

For assay [15], the target named is Nuclear receptor ROR-gamma (Homo sapiens) (UniProt P51449). The assay can be described thus: qHTS assay to identify small molecule antagonists of the retinoid-related orphan receptor gamma (ROR-gamma) signaling pathway (AID 1159521; further: nearly all actives have a fitted effect of over 50% in size; further: potency means the concentration at half of the fitted maximal effect). The procedure, abridged:
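RORγ antagonism is scored from reduced reporter luminescence in Tet-on CHO cells. Induction used 1 uM final doxycycline hyclate for 16 h at 37 C, following a 2 h compound exposure.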

A short description of assay [16]: qHTS assay to identify small molecule agonists of the AP-1 signaling pathway - cell viability counter screen (AID 1159525; calls by dose curve; further: nearly all actives have a fitted effect of over 55% in size). Summed up:
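Each titration point was normalised to DMSO and tetra n-octyl ammonium bromide controls. The read was Cell Titer Glo luminescence after 30 min at RT, following 5 h compound exposure of ME-180 AP-1-bla cells at 37 °C.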

A short description of assay [17]: qHTS assay to identify small molecule agonists of the AP-1 signaling pathway (AID 1159526; calls by dose curve).
Assay [18] deals with Bile acid receptor (Homo sapiens) (UniProt Q96RI1). As to the kind of experiment: qHTS assay to identify small molecule antagonists of the farnesoid-X-receptor (FXR) signaling pathway (AID 743217; active means well fitted inhibition curve with a large enough effect in the signal ratio in the repeat runs, not every such curve was filed as active; the % refers to the signal ratio). Summed up: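 FRET fluorescence after 2 h room-temperature LiveBLAzer loading gives the readout. Prior step: FXR-bla HEK 293T cells, seeded and incubated 5 h, received test compounds plus 50 uM final CDCA for 16 h at 37 °C.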

Assay [19] shares this target. The assay can be described thus: qHTS assay to identify small molecule agonists of the farnesoid-X-receptor (FXR) signaling pathway (AID 743220; active means well fitted activation curve with a large enough effect in the signal ratio in the repeat runs, not every such curve was filed as active; the % refers to the signal ratio). The procedure, abridged: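 FXR-UAS-bla HEK 293T cells carrying a UAS-driven beta-lactamase reporter were plated for 5 h at 37C/5% CO2, then exposed to DMSO-dissolved Tox21 10K compounds for 16 h at 37C. A LiveBLAzer B/G FRET substrate was loaded for 2 h at room temperature before fluorescence reading.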

Assay [20] in a line: qHTS assay to identify small molecule agonists of the endoplasmic reticulum stress response signaling pathway (AID 1159516; active means well fitted activation curve with a large enough effect in the signal ratio in the repeat runs, not every such curve was filed as active; the % refers to the signal ratio). The procedure, abridged:
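Beta-lactamase expression from the ER stress response element in HeLa reporter cells is quantified with the LiveBLAzer B/G FRET substrate, read at 405 nm excitation after 2 hr at room temperature, following 5 hr compound treatment at 37 C.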

Chain of Bile acid receptor (Homo sapiens) (Q96RI1 whole entry, looked up): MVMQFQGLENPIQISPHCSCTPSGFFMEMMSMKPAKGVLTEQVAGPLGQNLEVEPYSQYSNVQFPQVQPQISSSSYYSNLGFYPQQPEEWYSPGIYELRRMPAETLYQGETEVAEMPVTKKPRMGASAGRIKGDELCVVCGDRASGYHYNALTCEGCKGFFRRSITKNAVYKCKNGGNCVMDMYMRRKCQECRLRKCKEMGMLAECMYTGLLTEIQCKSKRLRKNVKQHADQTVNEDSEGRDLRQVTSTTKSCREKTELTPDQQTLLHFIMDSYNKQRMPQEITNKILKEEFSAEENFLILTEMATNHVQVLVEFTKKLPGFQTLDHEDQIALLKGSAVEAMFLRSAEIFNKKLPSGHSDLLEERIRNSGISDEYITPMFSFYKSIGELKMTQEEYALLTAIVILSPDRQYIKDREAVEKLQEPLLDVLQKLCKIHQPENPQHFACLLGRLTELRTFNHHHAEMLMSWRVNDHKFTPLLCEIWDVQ
Chain of Peroxisome proliferator-activated receptor delta (Homo sapiens) (Q03181 whole entry, looked up): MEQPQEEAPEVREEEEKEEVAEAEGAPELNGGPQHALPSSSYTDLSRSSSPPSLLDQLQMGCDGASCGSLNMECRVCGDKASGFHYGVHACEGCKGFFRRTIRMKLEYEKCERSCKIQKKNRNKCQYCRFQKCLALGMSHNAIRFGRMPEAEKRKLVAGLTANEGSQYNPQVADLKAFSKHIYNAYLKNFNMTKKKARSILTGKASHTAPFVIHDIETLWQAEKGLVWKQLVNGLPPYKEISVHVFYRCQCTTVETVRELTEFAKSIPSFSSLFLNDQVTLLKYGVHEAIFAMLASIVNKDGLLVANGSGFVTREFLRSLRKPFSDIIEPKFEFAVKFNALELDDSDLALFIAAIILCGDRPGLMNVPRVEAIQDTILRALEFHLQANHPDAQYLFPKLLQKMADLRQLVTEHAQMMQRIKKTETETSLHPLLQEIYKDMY
Chain of Vitamin D3 receptor (Homo sapiens) (P11473 whole entry, looked up): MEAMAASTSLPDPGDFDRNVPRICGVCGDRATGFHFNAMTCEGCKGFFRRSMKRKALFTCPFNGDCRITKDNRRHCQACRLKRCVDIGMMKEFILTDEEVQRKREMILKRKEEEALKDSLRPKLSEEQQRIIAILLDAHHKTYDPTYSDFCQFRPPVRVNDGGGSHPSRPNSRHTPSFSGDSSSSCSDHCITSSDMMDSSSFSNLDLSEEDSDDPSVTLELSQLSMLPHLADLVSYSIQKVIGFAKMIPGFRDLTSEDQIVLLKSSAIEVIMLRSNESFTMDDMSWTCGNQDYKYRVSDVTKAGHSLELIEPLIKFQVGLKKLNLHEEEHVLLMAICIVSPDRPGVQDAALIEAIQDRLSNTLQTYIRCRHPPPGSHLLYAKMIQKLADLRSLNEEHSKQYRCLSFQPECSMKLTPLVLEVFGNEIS

In the case of `CCCCCCCCCCCCCCCCCC(=O)OCC(CC)CCCC` (stereo not drawn), the Potency entry in assay [1], in assay [3], in assay [4], in [5], in assay [6] and in assay [9] was “inactive” each time. In addition, the Potency entry in assay [10], in [12], in assay [13], in assay [14], in [15] and in [16] was “inactive” each time. The compound was classed as inactive in assay [2], in assay [7], in assay [8], in assay [11] and in [17].

With `COc1ccc(C)cc1`, the Potency entry in assay [1], in assay [3], in assay [4], in assay [5], in assay [6] and in [9] was “inactive” each time. The Potency entry in [10], in assay [12], in assay [13], in assay [14], in assay [15] and in assay [16] was “inactive” throughout. Besides, the outcome in [2], in [11] and in [17] was inactive.

On to `CC(=O)OCCC1CCCCC1`, for which the Potency entry in assay [1], in assay [3], in [4], in assay [5], in [6] and in assay [9] was “inactive” each time. The Potency entry in [10], in assay [12], in assay [13], in [14], in assay [15] and in assay [16] was “inactive” in each case. Also, the compound was classed as inactive in [2], in assay [7], in assay [8], in assay [11] and in assay [17].

As to `CC(O)Cn1cnc2c1c(=O)n(C)c(=O)n2C` (stereo not drawn), the Potency result in assay [1], in assay [3], in [5], in [19], in assay [6] and in assay [9] was “inactive” throughout. Moreover, the Potency entry in assay [10], in [12], in assay [13], in [14], in assay [15] and in [16] was “inactive” in each case. The result in [2], in assay [18], in [7], in [8], in assay [11] and in [17] was inactive.

Consider `Cc1ccccc1S(N)(=O)=O`, for which the Potency entry in [1], in assay [3], in assay [4], in [5], in [19] and in assay [6] was “inactive” throughout. The Potency entry in assay [9], in assay [10], in assay [12], in [13], in [14] and in [15] was “inactive” throughout. Further, in assay [16], the Potency entry was “inactive”. The compound was classed as inactive in assay [2], in assay [18], in [8], in [11] and in assay [17].

With `O=S(=O)(O)CO`, the Potency result in [1], in assay [3], in assay [5], in assay [6], in assay [9] and in assay [12] was “inactive” throughout. In addition, the Potency result in [20], in assay [14] and in [16] was “inactive” throughout. Further, the result in assay [8], in assay [11] and in assay [17] was inactive.

As for `COC(=O)C1=C(C)NC(C)=C(C(=O)OC(C)(C)CN(C)CCC(c2ccccc2)c2ccccc2)C1c1cccc([N+](=O)[O-])c1` (stereo not drawn), the Potency entry in assay [1], in assay [3], in assay [4], in assay [5], in [10] and in assay [12] was “inactive” throughout. Moreover, the Potency entry in assay [20] and in assay [16] was “inactive” in each case. Besides, the compound was called inactive in assay [2], in assay [7], in [8], in [11] and in [17]. Moreover, the Potency in assay [15] is 11.9 µM (active).

As for `O=C(NC(Cc1cc(=O)[nH]c2ccccc12)C(=O)O)c1ccc(Cl)cc1` (stereo not drawn), the Potency entry in assay [1], in assay [3], in [5], in [6], in [9] and in assay [10] was “inactive” in each case. The Potency entry in assay [12], in assay [20], in assay [14] and in assay [16] was “inactive” each time. For the same compound, the result in [11] and in assay [17] was inactive.

As to `CC(=O)OC(C)C[N+](C)(C)C` (stereo not drawn), the Potency entry in assay [1], in assay [3], in assay [4], in assay [5], in assay [6] and in [9] was “inactive” in each case. The Potency entry in assay [10], in assay [12], in [20], in [14] and in [16] was “inactive” in each case. Also, the call in assay [2], in assay [8] and in assay [11] was inactive.

Consider `CCOc1ncc(F)c(=O)[nH]1`, for which the Potency result in assay [3], in [5], in assay [6], in assay [9], in [10] and in assay [12] was “inactive” throughout. The Potency result in [20], in [14] and in [16] was “inactive” throughout. Besides, the call in [7], in assay [8], in [11] and in assay [17] was inactive.

On to `CCCCCC`, for which the Potency entry in assay [1], in assay [3], in assay [5], in [6], in assay [9] and in assay [10] was “inactive” throughout. The Potency result in assay [12], in [20], in assay [14] and in assay [16] was “inactive” in each case. Besides, the compound was classed as inactive in assay [18], in assay [11] and in assay [17].

On to `CCCCCCCC(=O)Oc1c(Br)cc(C#N)cc1Br`, for which the Potency entry in [1], in assay [19], in assay [6], in assay [12], in assay [20] and in assay [16] was “inactive” each time. The outcome in assay [8], in [11] and in assay [17] was inactive.

As for `CC[C@H]1OC(=O)[C@H](C)[C@@H](O[C@H]2C[C@@](C)(OC)[C@@H](O)[C@H](C)O2)[C@H](C)[C@@H](O[C@@H]2O[C@H](C)C[C@H](N(C)C)[C@H]2O)[C@](C)(O)C[C@@H](C)CN(C)[C@H](C)[C@@H](O)[C@]1(C)O`, the call in [2], in assay [7], in assay [11] and in [17] was inactive. Besides, the Potency entry in assay [6], in assay [9], in assay [12], in [20], in assay [14] and in [16] was “inactive” each time. In assay [10], the Potency was 2.9 µM (active).
